Measurements as given in ChEMBL document CHEMBL1961873, “Compounds: GSK PKIS; Assays: Nanosyn kinase panel” (2012).

Key:
[1] = target: Tyrosine-protein kinase receptor UFO (Homo sapiens) (UniProt P30530); details: at 1 µM
[2] = target: Tyrosine-protein kinase Blk (Homo sapiens) (UniProt P51451); details: at 0.1 µM
[3] = target: Tyrosine-protein kinase Blk (Homo sapiens) (UniProt P51451); details: at 1 µM
[4] = target: T1, Cytoplasmic tyrosine-protein kinase BMX (Homo sapiens) (UniProt P51813); details: at 0.1 µM
T1 sequence (whole entry): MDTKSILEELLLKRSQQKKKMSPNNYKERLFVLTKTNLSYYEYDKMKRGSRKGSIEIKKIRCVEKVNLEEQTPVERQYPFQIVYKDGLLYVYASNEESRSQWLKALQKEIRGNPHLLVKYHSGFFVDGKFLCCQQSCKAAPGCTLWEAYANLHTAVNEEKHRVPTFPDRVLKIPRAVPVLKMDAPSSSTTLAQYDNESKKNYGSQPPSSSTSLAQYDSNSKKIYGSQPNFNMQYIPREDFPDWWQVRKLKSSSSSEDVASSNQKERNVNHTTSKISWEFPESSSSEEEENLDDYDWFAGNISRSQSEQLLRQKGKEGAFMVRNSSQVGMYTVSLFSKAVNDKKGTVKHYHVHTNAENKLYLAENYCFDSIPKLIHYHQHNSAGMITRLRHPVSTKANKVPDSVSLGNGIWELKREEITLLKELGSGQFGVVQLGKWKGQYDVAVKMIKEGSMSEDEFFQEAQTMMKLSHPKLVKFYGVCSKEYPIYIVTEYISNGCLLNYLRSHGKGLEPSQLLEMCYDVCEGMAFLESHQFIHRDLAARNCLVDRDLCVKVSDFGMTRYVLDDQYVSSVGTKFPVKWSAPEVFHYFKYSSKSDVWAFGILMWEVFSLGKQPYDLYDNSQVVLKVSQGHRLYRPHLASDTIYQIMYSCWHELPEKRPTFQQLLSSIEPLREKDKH

[5] = target: T1, Cytoplasmic tyrosine-protein kinase BMX (Homo sapiens); details: at 1 µM
[6] = target: Protein-tyrosine kinase 6 (Homo sapiens) (UniProt Q13882); details: at 0.1 µM
[7] = target: Protein-tyrosine kinase 6 (Homo sapiens) (UniProt Q13882); details: at 1 µM
[8] = target: Tyrosine-protein kinase BTK (Homo sapiens) (UniProt Q06187); details: at 0.1 µM
[9] = target: Tyrosine-protein kinase BTK (Homo sapiens) (UniProt Q06187); details: at 1 µM
[10] = target: Tyrosine-protein kinase CSK (Homo sapiens) (UniProt P41240); details: at 0.1 µM;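 further: value given is the averaged percent inhibition of CSK kinase activity, from the GSK PKIS kinase inhibitor set screening panel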
Tyrosine-protein kinase CSK (Homo sapiens), sequence (P41240 2-450 limits assumed): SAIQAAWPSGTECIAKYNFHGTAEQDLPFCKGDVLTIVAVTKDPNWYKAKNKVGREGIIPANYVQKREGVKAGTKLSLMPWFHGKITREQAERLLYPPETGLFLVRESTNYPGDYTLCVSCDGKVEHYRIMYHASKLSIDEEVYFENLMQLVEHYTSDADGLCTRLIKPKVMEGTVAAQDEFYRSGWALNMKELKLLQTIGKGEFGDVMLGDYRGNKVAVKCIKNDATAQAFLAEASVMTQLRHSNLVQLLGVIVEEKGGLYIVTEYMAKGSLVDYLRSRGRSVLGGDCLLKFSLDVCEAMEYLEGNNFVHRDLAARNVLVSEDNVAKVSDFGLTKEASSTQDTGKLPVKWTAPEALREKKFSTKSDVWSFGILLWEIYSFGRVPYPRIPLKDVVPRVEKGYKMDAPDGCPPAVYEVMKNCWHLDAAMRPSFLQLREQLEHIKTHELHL

Tyrosine-protein kinase receptor UFO (Homo sapiens), sequence (P30530 whole entry): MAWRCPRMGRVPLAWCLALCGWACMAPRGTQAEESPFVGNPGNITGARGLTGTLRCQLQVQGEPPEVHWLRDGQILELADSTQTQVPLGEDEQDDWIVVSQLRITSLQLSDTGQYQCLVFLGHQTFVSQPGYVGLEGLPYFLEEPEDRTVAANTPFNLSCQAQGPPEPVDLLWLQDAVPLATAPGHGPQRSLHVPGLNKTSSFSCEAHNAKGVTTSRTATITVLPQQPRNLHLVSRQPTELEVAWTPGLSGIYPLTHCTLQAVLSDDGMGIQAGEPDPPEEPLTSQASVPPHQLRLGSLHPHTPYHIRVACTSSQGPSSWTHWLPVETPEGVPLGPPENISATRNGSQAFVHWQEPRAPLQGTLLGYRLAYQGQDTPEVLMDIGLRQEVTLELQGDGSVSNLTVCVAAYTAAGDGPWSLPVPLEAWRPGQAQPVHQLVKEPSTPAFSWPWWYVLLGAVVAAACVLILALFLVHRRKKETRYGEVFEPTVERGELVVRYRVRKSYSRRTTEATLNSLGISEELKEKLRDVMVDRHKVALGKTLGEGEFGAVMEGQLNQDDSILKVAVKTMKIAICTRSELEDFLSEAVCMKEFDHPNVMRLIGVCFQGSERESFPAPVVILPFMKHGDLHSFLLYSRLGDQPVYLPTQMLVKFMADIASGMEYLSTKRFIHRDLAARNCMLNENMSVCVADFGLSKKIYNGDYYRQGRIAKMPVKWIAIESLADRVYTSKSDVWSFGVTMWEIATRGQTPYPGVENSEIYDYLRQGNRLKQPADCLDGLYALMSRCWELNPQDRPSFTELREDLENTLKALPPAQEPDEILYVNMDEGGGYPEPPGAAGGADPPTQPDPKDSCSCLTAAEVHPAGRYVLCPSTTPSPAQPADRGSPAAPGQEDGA
Tyrosine-protein kinase Blk (Homo sapiens), sequence (P51451 2-505 limits assumed): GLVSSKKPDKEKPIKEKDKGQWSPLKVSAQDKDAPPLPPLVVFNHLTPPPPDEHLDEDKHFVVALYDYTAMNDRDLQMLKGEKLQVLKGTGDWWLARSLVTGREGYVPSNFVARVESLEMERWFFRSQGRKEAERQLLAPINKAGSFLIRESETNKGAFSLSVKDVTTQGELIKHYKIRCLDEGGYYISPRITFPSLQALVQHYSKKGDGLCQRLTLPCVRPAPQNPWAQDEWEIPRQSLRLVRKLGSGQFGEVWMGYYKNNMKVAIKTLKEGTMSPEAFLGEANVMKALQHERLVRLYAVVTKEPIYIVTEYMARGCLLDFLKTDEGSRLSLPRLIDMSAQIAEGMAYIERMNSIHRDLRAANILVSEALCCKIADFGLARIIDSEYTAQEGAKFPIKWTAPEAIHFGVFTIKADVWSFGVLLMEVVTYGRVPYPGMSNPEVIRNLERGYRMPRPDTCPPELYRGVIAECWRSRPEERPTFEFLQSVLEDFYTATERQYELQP
Protein-tyrosine kinase 6 (Homo sapiens), sequence (Q13882 whole entry, looked up): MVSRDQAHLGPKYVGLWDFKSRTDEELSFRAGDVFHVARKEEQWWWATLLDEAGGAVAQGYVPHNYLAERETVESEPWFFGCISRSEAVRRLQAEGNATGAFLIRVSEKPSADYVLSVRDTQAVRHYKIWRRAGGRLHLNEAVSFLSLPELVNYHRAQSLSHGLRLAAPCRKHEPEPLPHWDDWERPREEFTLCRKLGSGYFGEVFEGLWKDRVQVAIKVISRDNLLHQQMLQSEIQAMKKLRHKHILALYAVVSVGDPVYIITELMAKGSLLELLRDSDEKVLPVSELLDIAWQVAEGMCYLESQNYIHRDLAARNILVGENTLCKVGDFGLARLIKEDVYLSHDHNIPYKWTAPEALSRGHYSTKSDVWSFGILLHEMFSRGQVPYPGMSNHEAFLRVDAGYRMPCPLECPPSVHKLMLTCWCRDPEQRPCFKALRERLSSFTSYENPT
Tyrosine-protein kinase BTK (Homo sapiens), sequence (Q06187 whole entry): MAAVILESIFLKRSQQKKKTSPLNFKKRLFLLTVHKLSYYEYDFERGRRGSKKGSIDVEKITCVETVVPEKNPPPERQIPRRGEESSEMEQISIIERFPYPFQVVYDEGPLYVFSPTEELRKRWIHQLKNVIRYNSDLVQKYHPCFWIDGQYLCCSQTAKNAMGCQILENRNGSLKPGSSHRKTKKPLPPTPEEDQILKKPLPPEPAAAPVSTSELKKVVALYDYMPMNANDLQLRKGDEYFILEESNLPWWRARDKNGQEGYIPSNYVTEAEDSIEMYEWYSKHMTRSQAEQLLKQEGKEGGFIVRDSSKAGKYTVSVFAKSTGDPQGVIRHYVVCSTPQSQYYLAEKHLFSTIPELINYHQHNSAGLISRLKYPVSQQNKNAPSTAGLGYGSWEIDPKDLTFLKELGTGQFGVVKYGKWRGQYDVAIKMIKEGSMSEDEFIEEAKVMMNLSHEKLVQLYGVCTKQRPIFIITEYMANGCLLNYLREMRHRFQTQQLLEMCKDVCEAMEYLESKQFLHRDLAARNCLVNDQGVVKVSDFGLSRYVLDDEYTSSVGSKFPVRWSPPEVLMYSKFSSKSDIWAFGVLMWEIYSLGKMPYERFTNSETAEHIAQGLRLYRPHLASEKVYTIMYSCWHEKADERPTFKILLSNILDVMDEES

Row | Compound | inhibition [1] [%] | inhibition [2] [%] | inhibition [3] [%] | inhibition [4] [%] | inhibition [5] [%] | inhibition [6] [%] | inhibition [7] [%] | inhibition [8] [%] | inhibition [9] [%] | inhibition [10] [%]
1 | COC(=O)Nc1nc2ccc(Oc3ccc(NC(=O)Nc4cccc(Cl)c4)cc3)cc2[nH]1 | 6.96 | 0.1 | 1.79 | 1.98 | 1.28 | 0.55 | -0.38 | 0.06 | -0.37 | 1.23
2 | Fc1ccc(-c2cc(-c3c[nH]nc3-c3ccccn3)ccn2)cc1 | -8.99 | 2.97 | 2.43 | -2.56 | 3.99 | 5.01 | 7.81 | 0.31 | -1.93 | 5.1
3 | COc1cc(Nc2nccc(Nc3ccc4c(C)n[nH]c4c3)n2)cc(OC)c1OC | 1.16 | 12.7 | 69.3 | 17.5 | 64.8 | 11.1 | 55.4 | 7.82 | 34.9 | 21
4 | Fc1ccc(-c2nn3ncccc3c2-c2ccnc(Nc3ccc4c(c3)OCCO4)n2)cc1 | -5.61 | 14.4 | 71.2 | 15 | 49.4 | 17.1 | 67.8 | -1.09 | 5.26 | 3.81
5 | c1ccc(-c2nc3n(c2-c2ccc4c(c2)OCO4)CCC3)nc1 | -5.46 | 0.54 | 3.25 | -1.29 | 1 | 0.9 | 2.26 | -0.42 | -1.35 | 1.01
6 | Fc1cccc(COc2ccc(Nc3ncnc4sc(-c5ccco5)cc34)cc2Cl)c1 | -6.25 | 4 | 3.74 | 2.98 | 2.36 | 3.39 | 3.91 | -1.13 | 1.35 | -0.1
7 | COc1ccc(-c2cc(-c3c[nH]nc3-c3ccccn3)ccn2)cc1 | -5.64 | 4.09 | 3.9 | -1.41 | 5.27 | 6.49 | 7.25 | 2.09 | 1.28 | 7.77
8 | COc1ccc2c(-c3ccnc(Nc4cccc(OC(F)(F)F)c4)n3)cnn2n1 | -4.65 | 3.16 | 4.41 | 0.75 | 8.05 | 7.26 | 7.21 | 1.66 | 2.02 | 8.18
9 | COc1ccc(-c2nn3ncccc3c2-c2ccnc(Nc3ccc4c(c3)OCCO4)n2)cc1 | 8.45 | 5.51 | 39.5 | 0.12 | 8.65 | 12 | 67.5 | 0.65 | 3.53 | -0.27
10 | COc1cc(/C=N/Nc2ncnc3[nH]ncc23)ccc1O | -3.87 | 9.75 | 59.7 | 2.08 | 32.4 | 5.52 | 30.3 | 1.57 | 7.64 | 7.17
11 | CCc1nn2ncccc2c1-c1ccnc(NC2CC2)n1 | -2.77 | 1.77 | 3.32 | 3.6 | 5.18 | -0.52 | 1.65 | 0.24 | 0.76 | 0.85
12 | CC(C)COC(=O)c1ccc2c(c1)/C(=C/Nc1ccc(S(N)(=O)=O)cc1)C(=O)N2 | 13.2 | 1.11 | 28.6 | 0.73 | -1.5 | -2.24 | -2.63 | -1.47 | -1.1 | -2.24
13 | NS(=O)(=O)c1ccc(Nc2ncc(-c3ccccc3)o2)cc1 | -3.58 | 2.41 | 4.76 | 0.13 | 5.05 | 4.11 | 4.41 | 0 | 1.06 | 6.51
14 | c1ccc(COc2ccc(Nc3ncnc4ccc(-c5ccco5)cc34)cc2)cc1 | 2.06 | 1.56 | 3.68 | -1 | 2.02 | 1.6 | 2.35 | 0.63 | 1.73 | 0.39
15 | CCN1CCC(CC(=O)Nc2n[nH]c3nnc(-c4cccc(F)c4F)cc23)CC1 | 0.83 | 3.37 | 3.76 | 1.54 | 1.09 | 2.53 | 1.16 | 0.54 | 1.15 | -1.69
16 | CC(C)(CO)CNC(=O)c1ccc2c(c1)/C(=N/Nc1ccc(S(N)(=O)=O)cc1)C(=O)N2 | 6.57 | -0.9 | 10.8 | -1.83 | 0.67 | -2.27 | -0.34 | 0.27 | -2.23 | 0.77
17 | COc1ccc(-c2cc3c(N)ncnc3o2)cc1 | 2.96 | 0.55 | 4.67 | -2.47 | 2.73 | 0.01 | 2.82 | -0.13 | -0.38 | -1.51
18 | CNC(=O)c1cccc(C#Cc2cncnc2Nc2ccc(OCc3cccc(F)c3)c(Cl)c2)c1 | -0.81 | 1.53 | 1.17 | -1.48 | 1.31 | -0.91 | 2.87 | 2.52 | -0.29 | 1.96
19 | CN(C)CCOc1ccc(-c2nc(-c3ccncc3)c(-c3ccc4c(c3)CC/C4=N\O)[nH]2)cc1 | -4.92 | 2.07 | 6.18 | 2.12 | 3.36 | 4.89 | 12.4 | 0.76 | 1.19 | 6.25
